In PubChem BioAssay AID651814 (National Center for Advancing Translational Sciences (NCATS), 2012):
About 590 (28%) of roughly 2,100 compounds were called active. Another 42% or so got no clear call; they are omitted. The call rests on the fitted dose curve; in most records, active means well fitted inhibition curve with a large enough effect; inconclusive means small, poorly fitted or top-dose-only effect; inactive means flat fitted curve, though single readings scatter. The list shows a part of the results.

Each molecule was assayed against DNA dC->dU-editing enzyme APOBEC-3F (Homo sapiens) (UniProt Q8IUX4) (assay: qHTS for inhibitors of Vif-A3F interactions: Cherry picks). Details: HeLa A3F-eYFP + Vif (tagged APOBEC3F with the HIV-1 protein that degrades it), eYFP fluorescence, 24 h.
Summary of the method: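 HeLa cells stably expressing A3F-eYFP plus Vif, cultured overnight, then exposed to compounds at several concentrations for 24 h at 37 deg C. Reduced Vif-driven degradation read as rising eYFP fluorescence (488 nm ex/500-530 nm em) by laser-scanning cytometry; MG132 as positive control.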
Further: nearly all actives have a fitted effect of over 70% in size.
Potency means the concentration at half of the fitted maximal effect.
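Wherever Max response is given: % of control where 0% means no effect; active compounds raise eYFP fluorescence by blocking Vif-driven A3F loss.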

Sequence of DNA dC->dU-editing enzyme APOBEC-3F (Homo sapiens) (Q8IUX4 whole entry, looked up): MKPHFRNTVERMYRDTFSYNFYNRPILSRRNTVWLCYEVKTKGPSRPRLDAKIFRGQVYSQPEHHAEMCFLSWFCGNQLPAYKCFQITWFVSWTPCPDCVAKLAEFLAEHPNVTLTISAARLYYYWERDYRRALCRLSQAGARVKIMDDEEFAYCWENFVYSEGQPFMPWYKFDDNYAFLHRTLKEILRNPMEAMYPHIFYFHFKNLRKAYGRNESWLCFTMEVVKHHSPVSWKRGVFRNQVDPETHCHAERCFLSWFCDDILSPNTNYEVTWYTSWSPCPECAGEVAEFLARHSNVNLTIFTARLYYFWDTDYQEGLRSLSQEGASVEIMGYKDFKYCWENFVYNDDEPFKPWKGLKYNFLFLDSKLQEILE

Max response, inactive:
CCOC(=O)c1c(-c2ccc(OC)cc2)csc1/N=C/C1=C(O)CCCC1=O -6.09%
CCOC(=O)c1ccc(NC(=O)Cn2ncc(Cl)c(Cl)c2=O)cc1 -29.1%
O=C1/C(=C/c2ccc(O)cc2)SC(=S)N1Cc1cccnc1 -10.2%
Cc1ccc2nc(/C(C#N)=C/c3ccc(-c4cccc([N+](=O)[O-])c4)o3)[nH]c2c1 -29.2%
Cc1ccc(C)c(NC(=O)N2CC=C(c3c[nH]c4ccccc34)CC2)c1 -19.7%
C/C(=N\NC(=S)NC(C)C)c1ccc(C(C)(C)C)cc1 -1.78%
Clc1ccccc1C1CC(c2ccccc2)=Nc2ccccc2N1 (stereo not given) -7.9%
O=C(Cn1ncc(Cl)c(Cl)c1=O)N1CCN(S(=O)(=O)c2ccc3ccccc3c2)CC1 -29%
CCOC(=O)c1ccc(NC(=S)NC(=O)C2CCCC2)cc1 -3.01%
COc1ccc(OC)c(CNc2nc3ccc(C)cc3n3nnnc23)c1 -21.9%
C/C(=N\Nc1nc(C)cc(-c2ccccc2)n1)c1ccc(F)cc1 -6.16%

Potency, active:
O=C(NC1CCCCC1)c1cccc2c1C(=O)c1ccc(N3CCC(Cc4ccccc4)CC3)cc1S2(=O)=O 12.5 µM
COc1ccc(/C=C2/CSC/C(=C/c3ccc(OC)c(OC)c3)C2=O)cc1OC 5.59 µM
CC(=O)/C(N=Nc1cc(C)ccc1O)=C(\C)O 20.6 µM
CCN(CC)c1nc(C=Cc2ccc(N(C)C)cc2)c2nccnc2n1 1.84 µM
O=C1S/C(=C/c2ccc(N3CCOCC3)o2)C(=O)N1Cc1c(F)cccc1Cl 2.5 µM
CCCN(CCC)c1ccc(/C=C/c2ccnc3ccccc23)cc1 7.31 µM
CCSC1=N/C(=C\C=C2/Oc3ccccc3N2CC)C(=O)S1 20.6 µM
CC(=O)Nc1sc(/C(C#N)=C\c2cccc(Cl)c2)nc1-c1ccc(C)cc1 6.51 µM
N#C/C(=C/c1ccc(N2CCCCCC2)o1)c1ccc(Cl)cc1 3.66 µM
COc1cc(/C=C2/SC(=S)N(Cc3ccccc3)C2=O)cc(Cl)c1O 4.44 µM
N#C/C(=C/c1ccc(N2CCCCC2)o1)c1cccc(F)c1 5.17 µM
Cc1ccc2nc(/C(C#N)=C\c3ccc([N+](=O)[O-])o3)[nH]c2c1 3.26 µM
CCCN1C=CC(=CC=C(C#N)C#N)C=C1 15.8 µM
O=C(C[n+]1cccc2cc(Cl)ccc21)c1ccc2ccccc2c1 18.4 µM
